Shiga inhibitor: blocks Shiga toxin action in Vero cells; Vero cells, Shiga toxin protein synthesis inhibition reporter; inhibition, % at 38.7 µM; hit rate 9.2% among 290,000; in the data active means inhibition mostly above about 28%, no sharp cut-off; inactive means mostly below about 43%; further: 0% is about no effect
LmPK inh: inhibitors of Leishmania mexicana pyruvate kinase; Potency, µM (titrated, usually from 57.5 µM), for inactives: top-dose activity change, negative = inhibition, actives largely listed as inhibitors; purified LmPK, Kinase-Glo ATP luminescence, 1 h; hit rate 0.37% among 290,000; further: potency means the concentration at half of the fitted maximal effect; on the % scale 0 is the no-effect control and ±100 the full control effect
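In 50 mM imidazole pH 7.2 with 7 mM MgCl2, LmPK (0.1 nM) turned over PEP (0.5 mM) and ADP (0.1 mM) for 1 h at room temperature. Luciferase read-out of ATP.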
Cycloheximide cs: counter-screen hit for Shiga toxin inhibitors, cycloheximide; cell reporter, cycloheximide protein synthesis inhibition counterscreen; max response, %; hit rate 12% among 300,000; AID 2314; in the data active means max response mostly above about 13%, no sharp cut-off; inactive means mostly below about 14%; further: read at 38.3 µM for the half of the compounds with a filed dose; 0% is about no effect
RE007 growth inh: less growth of the S. pombe RE007 Vpr strain; AID 651644; S. pombe RE007 Vpr strain, BacTiter-Glo ATP luminescence, 24 h; hit rate 0.21% among 360,000; Potency, µM (series often up to 92.2 µM), for inactives: at the top dose activity change, negative = less growth, usual class: inhibitors; active means well fitted falling curve with a large enough effect; inconclusive means small, poorly fitted or top-dose-only effect; inactive means no such curve, though single readings can be large or run the other way; further: potency means the concentration at half of the fitted maximal effect; on the % scale 0 is the no-effect control and ±100 the full control effect; nearly all actives have a fitted effect of over 50% in size
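Fission yeast RE007 carrying one integrated HIV-1 vpr copy, seeded at OD 0.01 in PMG+AL medium with 23 nL pinned compound. Grown 24 h at 30 degrees; viability read by BacTiter-Glo luminescence after 5 min.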
FBPA Giardia inh: Giardia lamblia aldolase inhibition; Potency, µM (series often up to 59.6 µM), for inactives: at the highest dose activity, negative = inhibition, usual class: inhibitors; purified Giardia FBPA; AID 2451; hit rate 0.71% among 290,000; further: potency means the concentration at half of the fitted maximal effect; on the % scale 0 is the no-effect control and ±100 the full control effect; nearly all actives have a fitted effect of over 55% in size
Target sequence (A8B2U2 whole entry, looked up): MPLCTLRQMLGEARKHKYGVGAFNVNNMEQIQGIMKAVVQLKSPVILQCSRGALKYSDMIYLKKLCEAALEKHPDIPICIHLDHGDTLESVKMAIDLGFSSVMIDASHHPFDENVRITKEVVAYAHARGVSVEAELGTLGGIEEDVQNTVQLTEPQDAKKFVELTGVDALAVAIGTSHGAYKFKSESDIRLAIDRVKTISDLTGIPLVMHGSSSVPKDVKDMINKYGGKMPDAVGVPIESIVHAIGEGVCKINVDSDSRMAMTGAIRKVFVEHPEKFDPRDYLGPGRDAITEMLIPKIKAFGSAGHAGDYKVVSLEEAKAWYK
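40 nM FBPA preincubated 10 min at RT with compound (up to 57.5 uM final), then substrate plus GAPDH/TPI/NAD/arsenate coupling and diaphorase/resazurin added. Fluorescence read after 20 min at RT, 525/598 nm.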
Tb PYK inh: T. brucei pyruvate kinase inhibition | TbPYK enzyme, Kinase-Glo Plus ATP luminescence, 45 min | Potency, µM (top dose mostly 76.8 µM), without a hit: at the highest dose activity, negative = inhibition, hits mostly inhibitors | hit rate 0.12% among 410,000 | AID 624173; further: potency means the concentration at half of the fitted maximal effect; on the % scale 0 is the no-effect control and ±100 the full control effect; nearly all actives have a fitted effect of over 50% in size
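TbPYK + substrate in 50 mM TEA pH 7.2, 100 mM KCl, 10 mM MgCl2, 0.05% BSA, 0.01% Tween-20; cpd pinned; ADP 130 uM final; 45 min RT; Kinase-Glo Plus 10 min; luminescence endpoint.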
The depositor's hits bear a star; [ ] = dose if it differs, or a comment. Only a selection was taken, and hits are over-represented in it overall. Unless noted, the call rests on the fitted dose curve; in most records, active means well fitted curve in the direction sought with a large enough effect; inconclusive means small, poorly fitted or top-dose-only effect, or another doubt; inactive means no such curve, though single readings can be large; an effect the other way counts as inactive or inconclusive.

O=C(Nc1c(F)c(F)c(F)c(F)c1F)NC1CCCCC1 was read as Shiga inhibitor 7, LmPK inh 0%, Cycloheximide cs -1, RE007 growth inh 5%, FBPA Giardia inh 3% and Tb PYK inh 0%.
O=C(NC1CCCCCCC1)c1cc(F)c(F)cc1Cl was read as Shiga inhibitor 83*, LmPK inh -3%, Cycloheximide cs 26*, RE007 growth inh 36%, FBPA Giardia inh -2% and Tb PYK inh 4%.
Screening Cc1cc(O)c(NC(=O)c2cccc([N+](=O)[O-])c2)cc1C returned Shiga inhibitor 47*, LmPK inh 3%, Cycloheximide cs 22*, RE007 growth inh -12%, FBPA Giardia inh 0% and Tb PYK inh 1%.
COC(=O)C/C=C/[C@@H](C)[C@H](OC)c1c(Br)ccc2c1OCO2 was read as FBPA Giardia inh 0%.
O=C(CSc1ccccc1)NCc1ccc2c(c1)CCN2C(=O)c1ccc(F)cc1 was read as Tb PYK inh 1%.
CC(C)(C)C(=O)NC(=S)Nc1cccc(C(=O)O)c1 was read as Shiga inhibitor 84*, LmPK inh 1%, Cycloheximide cs 45*, RE007 growth inh 14%, FBPA Giardia inh -5% and Tb PYK inh -3%.
Cc1ccc2c(CSc3nnc(N)s3)cc(=O)oc2c1 was read as Shiga inhibitor 60*, LmPK inh -3%, Cycloheximide cs 32*, RE007 growth inh -2%, FBPA Giardia inh -3% and Tb PYK inh -4%.
COc1cc(/C=C2/C(=N)N3C=CSC3=NC2=O)ccc1OCCCOc1c(C)cccc1C was read as Shiga inhibitor 35, LmPK inh 0%, Cycloheximide cs -2, RE007 growth inh 16%, FBPA Giardia inh 2% and Tb PYK inh -15%.
Screening COc1ccc(OC)c(/C=N/NC(=O)c2[nH]nc3c2CCc2ccccc2-3)c1 returned Shiga inhibitor -11, LmPK inh 1%, Cycloheximide cs 5, RE007 growth inh 6%, FBPA Giardia inh -1% and Tb PYK inh 3%.
N#C/C(=C\c1ccc(N2CCOCC2)o1)C(=O)NCC1CCCO1 (stereo not drawn) was read as Shiga inhibitor 24, LmPK inh 6%, Cycloheximide cs -5, RE007 growth inh 9%, FBPA Giardia inh -3% and Tb PYK inh 0%.
Screening NC(N)=NCCC[C@H](NC(=O)[C@H](Cc1ccccc1)NC(=O)[C@@H]1CCCN1C(=O)[C@H](CO)NC(=O)[C@H](Cc1ccccc1)NC(=O)CNC(=O)[C@@H]1CCCN1C(=O)[C@@H]1CCCN1C(=O)[C@@H](N)CCCN=C(N)N)C(=O)O returned Shiga inhibitor -6, Cycloheximide cs -5 and FBPA Giardia inh 6%.
Screening CC(C)Cc1ccc(/C=C/C(=O)N2CCOCC2)cc1 returned Shiga inhibitor 56*, LmPK inh -11%, Cycloheximide cs 46*, RE007 growth inh 1%, FBPA Giardia inh 0% and Tb PYK inh 3%.
`COC(=O)c1ccc(C(NC(=O)OCc2ccccc2)/C(C)=C/[C@@H](C)C(=O)NCc2cc(F)cc(F)c2)cc1` (stereo partly drawn) gave FBPA Giardia inh -1%.
Screening O=C(Cc1cccs1)N/N=C/C=C/c1ccco1 returned Shiga inhibitor active, LmPK inh 3%, Cycloheximide cs 26*, RE007 growth inh 18%, FBPA Giardia inh inconclusive and Tb PYK inh -13%.
For CCCCCCOc1ccc(/C=C/C(=O)Nc2sc3c(c2C(=O)OC)CCC3)cc1OC the results were Tb PYK inh 6%.
`O/N=C/c1ccc2ccccc2n1` gave Shiga inhibitor 106*, LmPK inh -2%, Cycloheximide cs 50*, RE007 growth inh 17%, FBPA Giardia inh 0% and Tb PYK inh -2%.
CCOc1ccc(C2=NNC(c3cccs3)=Nc3ccc(OCC)cc32)cc1 was read as Shiga inhibitor 30*, LmPK inh 1%, Cycloheximide cs 4 and FBPA Giardia inh -3%.
O=C1c2ccccc2CCc2ccccc21 was read as RE007 growth inh -9% and Tb PYK inh 2%.
Screening COc1ccc(NC(=O)N2CC[C@@]3(CCCN(C(C)=O)C3)C2)cc1 returned FBPA Giardia inh 6% and Tb PYK inh 0%.
O=C(NCc1ccco1)c1cc2ccccc2o1 was read as Shiga inhibitor 92, LmPK inh -10%, Cycloheximide cs 11, RE007 growth inh -14%, FBPA Giardia inh -1% and Tb PYK inh -5%.
`COc1cccc(CNc2cccc3cccnc23)c1O` gave Shiga inhibitor active, LmPK inh -16%, Cycloheximide cs 16*, RE007 growth inh -16%, FBPA Giardia inh inconclusive and Tb PYK inh -9%.
Screening CC(=O)Nc1c(O)nc(SCC(=O)Nc2cccc(C)c2)[nH]c1=O returned Shiga inhibitor -12, LmPK inh -1%, Cycloheximide cs -7, RE007 growth inh 14%, FBPA Giardia inh 0% and Tb PYK inh 0%.
For Cc1cccc(NC(=O)c2ccccc2O)c1C the results were Shiga inhibitor 49*, LmPK inh -14%, Cycloheximide cs 34*, RE007 growth inh inconclusive, FBPA Giardia inh -4% and Tb PYK inh 3%.
`O=C(NC(Cc1ccccc1)C(=O)O)c1ccco1` (stereo not drawn) gave Shiga inhibitor -3, LmPK inh -9%, Cycloheximide cs -2, RE007 growth inh 54%, FBPA Giardia inh 0% and Tb PYK inh 2%.
Screening O=C(Cc1ccc(Br)cc1)Nc1ccc(Cl)cc1 returned Shiga inhibitor 24, LmPK inh 3%, Cycloheximide cs 25*, RE007 growth inh -2%, FBPA Giardia inh -1% and Tb PYK inh -12%.
Screening CC(=O)OC[C@@H]1O[C@H](C/C=N\OC[C@@H](O)COCc2ccco2)C=C[C@@H]1OC(C)=O returned FBPA Giardia inh -1%[12.9 µM].
CC(C(=O)OCc1nnc(-c2ccccc2)o1)N1C(=O)c2ccccc2C1=O (stereo not drawn) was read as Shiga inhibitor 92*, LmPK inh 5%, Cycloheximide cs 32*, RE007 growth inh 2%, FBPA Giardia inh 10% and Tb PYK inh 6%.
For CC(C)Oc1cc(O)c2c(=O)c(-c3ccc(O)cc3)coc2c1 the results were Shiga inhibitor 82*, LmPK inh 1%, Cycloheximide cs 30*, RE007 growth inh -28%, FBPA Giardia inh -2% and Tb PYK inh -2%.
CCOc1ccc(-c2nc(SCC(=O)c3ccccc3)n[nH]2)cc1 was read as Tb PYK inh -17%.
Screening O=c1oc2cc(O)ccc2c2ccccc12 returned Shiga inhibitor -16, LmPK inh -2%, Cycloheximide cs -2, RE007 growth inh -4%, FBPA Giardia inh -11% and Tb PYK inh 2%.
For CCc1ccc2c(c1)C(=O)c1ccccc1C2=O the results were Shiga inhibitor 14*, LmPK inh -23%, Cycloheximide cs 43*, RE007 growth inh 0%, FBPA Giardia inh -2% and Tb PYK inh 7%.
